Experimental data reported in PubChem BioAssay (EPA / NIEHS).
Values joined by “and” are separate entries in the source; they are usually repeats but may differ in a detail not shown here. Identical values can stand only once. Results filed as inconclusive are left out. Some structures have more than one record in an assay (separate samples or runs), and their calls can disagree. Active and inactive are the calls of the source. How the source made its calls, unless noted: active means hit-call score of the fitted dose curve at least 0.9, where 1 is the maximum; inactive means score below 0.9.

Tests used:
[1] = CCTE_Shafer_MEA_dev_burst_duration_mean: CCTE's Neural Network Formation Assay for Mean Burst Duration, Shafer Lab (AID 2284045)
In short: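 Rat cortical cultures, 1.5 x 10^5 cells/well with laminin drop; continuous dosing days 0–12, media plus treatment refreshed DIV 5, 9. AxIS adaptive spike detection; mean single-electrode burst duration, AUC over four recordings, negative direction vs DMSO.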

[2] = CCTE_Shafer_MEA_dev_interburst_interval_mean: CCTE's Neural Network Formation Assay for Mean Interburst Interval, Shafer Lab (AID 2284046);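 further: well-mean interburst interval of bursting electrodes as AUC over four recording days; curve fitted for decrease in interburst interval relative to DMSO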
In short: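 Rat cortical neurons, 1.5 x 10^5 cells/well, 48-well MEA; compound from day 0 through DIV 12, media and treatment renewed DIV 5/9. Recordings DIV 5, 7, 9, 12; well-mean interburst interval → trapezoidal AUC, loss direction vs DMSO.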

[3] = CCTE_Shafer_MEA_dev_inter_network_spike_interval_mean: CCTE's Neural Network Formation Assay for Mean Inter-network Spike Interval, Shafer Lab (AID 2284047)
In short: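 Primary rat cortical neurons on PEI-coated 48-well MEAs (16 electrodes/well) were exposed from plating day 0 to DIV 12, with dosing renewed at DIV 5 and 9. Recordings at DIV 5, 7, 9, 12 were collapsed by trapezoidal AUC, loss-of-signal fit vs DMSO.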

[4] = CCTE_Shafer_MEA_dev_network_spike_number: CCTE's Neural Network Formation Assay for Number of Network Spikes, Shafer Lab (AID 2284048);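 further: synchronized bursts across electrodes counted on days 5 7 9 12 and integrated as AUC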;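 on AC50: fit as a loss of signal meaning fewer network spikes than DMSO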
In short: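 Rat cortical primary cultures on 48-well MEA (16 electrodes/well); continuous exposure DIV 0–12, full medium and treatment exchange DIV 5, 9. Readout: network spike count, AxIS adaptive detection, recordings DIV 5/7/9/12 collapsed to AUC; loss-of-signal fit, DMSO baseline.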

[5] = CCTE_Shafer_MEA_dev_network_spike_peak: CCTE's Neural Network Formation Assay for Mean Number of Electrodes in Network Spike, Shafer Lab (AID 2284049);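 on AC50: fitted for loss of signal meaning fewer electrodes in network spikes than DMSO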
In short: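 Network-spike peak electrode count from recordings on days 5, 7, 9 and 12 was combined as trapezoidal area under the curve. Rat cortical cultures were treated continuously from plating, with compound renewed at each feed (DIV 5, 9); fits versus DMSO.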

[6] = CCTE_Shafer_MEA_dev_spike_duration_mean: CCTE's Neural Network Formation Assay for Mean Spike Duration, Shafer Lab (AID 2284051);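 further: mean network spike duration pooled as area under curve over DIV 5 to 12 recordings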;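 on AC50: potency for a decrease in mean network spike duration versus DMSO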
In short: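 Rat cortical primary cultures, 48-well MEA (16 electrodes/well); compound from plating, renewed DIV 5, 9. Network spike duration (AxIS adaptive detector) recorded DIV 5/7/9/12, combined as trapezoidal AUC; loss direction vs DMSO.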

[7] = CCTE_Shafer_MEA_dev_network_spike_duration_std: CCTE's Neural Network Formation Assay for Standard Deviation of Network Spike Duration, Shafer Lab (AID 2284052);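 further: area under curve of spike duration SD across recording days 5 to 12; hits are decreases in network spike duration SD versus DMSO vehicle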
In short: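 Rat cortical cultures, 1.5 x 10^5 cells/well, exposed continuously from plating to DIV 12 with media/compound renewal at DIV 5, 9. Spontaneous activity recorded DIV 5/7/9/12, AxIS adaptive spike detector; AUC across days; negative direction vs DMSO.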

[8] = CCTE_Shafer_MEA_dev_per_network_spike_spike_number_mean: CCTE's Neural Network Formation Assay for Mean Number of Spikes in a Network Spike, Shafer Lab (AID 2284053);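 on AC50: fitted as decrease in spikes per network spike relative to DMSO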
In short: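 Rat cortical primary cultures on 48-well MEA; compound from day 0, re-dosed with full media change DIV 5, 9. Recorded DIV 5, 7, 9, 12; spikes in 0.05 s window at network-spike peak ÷ total network spikes; AUC; loss vs DMSO.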

[9] = CCTE_Shafer_MEA_dev_LDH: CCTE's Lactate Dehydrogenase Assay for Cytotoxicity in the Neural Network Formation Assay, Shafer Lab (AID 2284068; active means hit-call score of the fitted dose curve at least 0.9, where 1 is the maximum;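 further: exposure for twelve days from plating with re-dosing on DIV 5 and 9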)
In short: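 Rat cortical primary neurons, MEA culture; dosing day 0–12, full medium plus compound exchange DIV 5, 9. Read-out: LDH enzyme activity, spectrophotometric. DMSO = negative control/baseline; signal loss → cytotoxicity.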

[10] = CCTE_Shafer_MEA_dev_AB: CCTE's Alamar Blue Assay for Cytotoxicity in the Neural Network Formation Assay, Shafer Lab (AID 2284083; active means hit-call score of the fitted dose curve at least 0.9, where 1 is the maximum;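 further: resazurin reduction fluorescence as viability of cultured neurons; twelve days of exposure from plating with re-dosing on DIV 5 and 9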)
In short: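 Rat cortical primary cultures, 1.5 x 10^5 cells/well on MEA; continuous compound exposure over 12 days of network development, re-dosed with full medium change DIV 5 and 9. Alamar Blue fluorescence; loss of signal = cytotoxicity vs DMSO baseline.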

[11] = CCTE_Shafer_MEA_acute_LDH: CCTE's Lactate Dehydrogenase Assay for Cytotoxicity in the Neural Acute Assay, Shafer Lab (AID 2284086; active means hit-call score of the fitted dose curve at least 0.9, where 1 is the maximum;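 further: active means LDH release rises above DMSO vehicle level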)
In short: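 LDH absorbance at 490 nm in medium taken right after 40-min compound exposure; rat primary cortical neuron networks on MEA plates, days post-plating 13 or 15. Increase over DMSO baseline scored as cytotoxicity.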

[12] = CCTE_Shafer_MEA_dev_mutual_information_norm: CCTE's Neural Network Formation Assay for Mutual Information Normalization, Shafer Lab (AID 2284091);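 on AC50: mutual information between electrodes summarised as area under curve across four recording days; potency is for a decrease in mutual information relative to DMSO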
In short: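 Neurons from rat cortex were seeded at 1.5 x 10^5 cells/well onto PEI-coated MEAs in a laminin drop, then exposed to compound from day 0 for twelve days. Network recordings on four days gave mutual information, summarised by AUC relative to DMSO.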

[13] = CCTE_Shafer_MEA_dev_correlation_coefficient_mean: CCTE's Neural Network Formation Assay for Mean Correlation Coefficient, Shafer Lab (AID 2284093);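 on AC50: well mean pairwise spike train correlation integrated as AUC over recording days 5 to 12; potency fitted for loss of correlation relative to DMSO vehicle wells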
In short: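 Rat cortical cultures, 1.5 x 10^5 cells/well, dosed from day 0 for 12 days. Spontaneous spikes recorded DIV 5/7/9/12; electrode-pair correlation coefficients averaged, AUC taken. Fit in loss direction vs DMSO.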

[14] = IUF_NPC1b_proliferation_BrdU_72hr: Leibniz Research Institute for Environmental Medicine (IUF) 72-hour Neural Progenitor Cell Bromodeoxyuridine (BrdU) Proliferation Assay (NPC1b) (AID 2284207)
In short: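 Luminescent BrdU ELISA measured DNA synthesis during the last 16 h of a 72 h exposure of primary human neural progenitor spheres grown with EGF and FGF. Signal was fitted relative to DMSO controls.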

[15] = CCTE_Shafer_MEA_acute_AB: CCTE's Alamar Blue Assay for Cytotoxicity in the Neural Acute Assay, Shafer Lab (AID 2284069; active means hit-call score of the fitted dose curve at least 0.9, where 1 is the maximum;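 further: active compounds lower the viability signal compared with DMSO wells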)
In short: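 Read-out: resazurin fluorescence (ex 544, em 590 nm) after CTB reagent at 1:6 dilution in fresh media. Cells: primary rat cortical neuron networks, DIV 13 or 15, chemically exposed on MEA plates; DMSO as negative control/baseline.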

[16] = UKN2_HCS_IMR90_neural_migration: University of Konstanz (UKN) Leist Lab Neural Crest Cell Migration Assay in human induced IMR90 Pluripotent Stem Cells (UKN2) (AID 2284204); conditions: actives raise or lower the signal
In short: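 Stopper-exclusion migration (cMINC), human iPSC-derived neural crest cells; N2-S + EGF/FGF; compound added 24 h post-stopper removal, 24 h exposure. Readout: calcein-AM/Hoechst 30 min, HCS fluorescence imaging; bidirectional fitting, DMSO baseline.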

DIO2 (gene 1734) = assay: CCTE_GLTED_hDIO2: CCTE's human Deiodinase 2 (DIO2) Inhibition Assay, Great Lakes Toxicology and Ecology Division (GLTED) Lab (AID 2284050; active means hit-call score of the fitted dose curve at least 0.9, where 1 is the maximum)
In short: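 Readout: absorbance from Sandell-Kolthoff detection of free iodide released by human DIO2 during a 3 h incubation with chemical. Cell-free format, n=3; activity fitted relative to DMSO negative control.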

DIO3 (gene 1735) = assay: CCTE_GLTED_hDIO3: CCTE's human Deiodinase 3 (DIO3) Inhibition Assay, Great Lakes Toxicology and Ecology Division (GLTED) Lab (AID 2284055; active means hit-call score of the fitted dose curve at least 0.9, where 1 is the maximum;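 on AC50: potency is for inhibition seen as loss of released iodide signal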)
In short: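 hDIO3 (adenovirus-expressed) + test chemical, 3 h incubation; free iodide quantified by Sandell-Kolthoff reaction, absorbance read-out. DMSO negative control, n=3.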

[17] = UKN5_HCS_SBAD2_cell_viability: Viability Assessment in the University of Konstanz (UKN) Leist Lab Neurite Outgrowth Assay in human iPSC-derived immature Dorsal Root Ganglia Neurons (UKN5) (AID 2284056)
In short: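 iPSC-derived immature peripheral neurons (SBAD2) seeded on Matrigel with CHIR99021, SU5402 and DAPT, dosed 1 h later for 24 h. Viability from Hoechst H-33342 and calcein-AM live staining, high-content imaging; bidirectional fit versus DMSO.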

[18] = UKN5_HCS_SBAD2_neurite_outgrowth: University of Konstanz (UKN) Leist Lab Neurite Outgrowth Assay in human iPSC-derived immature Dorsal Root Ganglia Neurons (UKN5) (AID 2284070); conditions: actives raise or lower the signal
In short: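 Cryopreserved SBAD2 peripheral neurons were seeded at 100.000 cells/cm2 in N2-S/KSR medium containing CHIR99021, SU5402 and DAPT, then exposed to compounds for 24 h. Neurite area from calcein-AM high-content imaging was fitted bidirectionally against DMSO.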

Measured: AC50

CCCCC(CC)COP(=O)(Oc1ccccc1)Oc1ccccc1 (stereo not drawn)
active: [5] 1.67 µM | [9] 6.12 µM | [14] 0.542 µM
not listed: [15] | [16] | DIO2 (gene 1734) | DIO3 (gene 1735) | [17] | [18]
inactive: all other assays above

CCOc1ccc(C(C)(C)COCc2cccc(Oc3ccccc3)c2)cc1
active: [2] 18 µM | [5] 6.54 µM | [6] 4.41 µM | [8] 10 µM | [9] 15.2 µM | [10] 1.98 µM | [12] 3.09 µM | [13] 10 µM | [14] 1.92 µM
inactive: [1] | [3] | [4] | [7]

OCC(F)(F)OC(F)(F)C(F)(F)OC(F)(F)C(F)(F)OC(F)(F)F
active: [5] 0.818 µM
not listed: [11] | [14] | [15] | [16] | DIO2 (gene 1734) | DIO3 (gene 1735) | [17] | [18]
inactive: all other assays above

O=C(O)C(F)(F)C(F)(F)C(=O)O
active: [13] 1.81 µM
not listed: [11] | [14] | [15] | [16] | DIO2 (gene 1734) | DIO3 (gene 1735) | [17] | [18]
inactive: all other assays above

ClC1=C(Cl)C2(Cl)C3C(Cl)C(Cl)CC3C1(Cl)C2(Cl)Cl (stereo not drawn)
inactive: [1] | [3] | [7] | [15] | [11]
active: [2] 7.68 µM | [4] 1.98 µM | [5] 6.76 µM | [6] 7.67 µM | [8] 7.75 µM | [9] 7.62 µM | [10] 7.42 µM | [12] 7.75 µM | [13] 7.71 µM

OCC(F)(F)OC(F)(F)C(F)(F)OC(F)(F)CO
inactive: [1] | [2] | [3] | [4] | [5] | [6] | [7] | [8] | [9] | [12] | [13]

CCOP(=S)(OCC)SCSCC
active: [2] 50 µM | [5] 74.9 µM and 26.4 µM | [6] 72.3 µM | [8] 50 µM and 12.1 µM | [9] 33.7 µM | [10] 68.9 µM | [12] 4.04 µM | [13] 74.5 µM and 13 µM | [14] 0.761 µM
inactive: [1] | [2] | [3] | [4] | [6] | [7] | [9] | [10] | [12] | [16]

CCC1(c2ccccc2)C(=O)N=C(O)NC1=O (stereo not drawn)
not listed: [11] | [14] | [16] | DIO2 (gene 1734) | DIO3 (gene 1735) | [17] | [18]
inactive: all other assays above

c1ccc2c(c1)Nc1ccccc1S2
inactive: [15]

CC(Cl)(Cl)C(=O)O
inactive: [15] | [11]

CC1(C)CN=C(NN=C(/C=C/c2ccc(C(F)(F)F)cc2)/C=C/c2ccc(C(F)(F)F)cc2)NC1
active: DIO2 (gene 1734) 18.8 µM
inactive: DIO3 (gene 1735)

COC(=O)C(F)(F)C(F)(F)OC(F)(C(F)(F)F)C(F)(F)OC(F)=C(F)F (stereo not drawn)
active: DIO2 (gene 1734) 18.2 µM | DIO3 (gene 1735) 3.1 µM

O=c1ssc(Cl)c1Cl
active: DIO2 (gene 1734) 13.8 µM | DIO3 (gene 1735) 3.57 µM

COCCOCCO
inactive: [15] | [11]

O=C(O)C(F)(F)OC(F)(F)C(F)(F)OC(F)(F)F
active: [13] 3.78 µM
inactive: [1] | [2] | [3] | [4] | [5] | [6] | [7] | [8] | [12]

O=C(O)C=CC(F)(C(F)(F)F)C(F)(F)F
inactive: [1] | [2] | [3] | [4] | [5] | [6] | [7] | [8] | [12] | [13]

O=S1(=O)OCC2C(CO1)C1(Cl)C(Cl)=C(Cl)C2(Cl)C1(Cl)Cl (stereo not drawn)
inactive: [17] | [18] | [14]

[N-]=[N+]=[N-]
inactive: [15] | [11]

Nc1ccc2ccccc2c1
inactive: [11]

ClC(Cl)(Cl)c1ccccc1
inactive: [15] | [11]

CCCCCCCc1ccc(O)cc1
active: DIO2 (gene 1734) 136 µM | DIO3 (gene 1735) 81.2 µM

CCC(C)(C)c1ccc(O)cc1
inactive: [15]

CCNc1nc(Cl)nc(NC(C)(C)C)n1
active: DIO3 (gene 1735) 11.4 µM
inactive: DIO2 (gene 1734)

O=C(O)C(F)(F)OC(F)(F)C(F)(F)OC(F)(F)C(=O)O
inactive: [1] | [2] | [3] | [4] | [5] | [6] | [7] | [8] | [12] | [13]

Cc1ccc(N)cc1N
inactive: [11]

COP(=O)(CCC(=O)NCO)OC
inactive: [11]

O=S(=O)(F)C(F)(F)C(F)(F)C(F)(F)C(F)(F)C(F)(F)C(F)(F)C(F)(F)C(F)(F)F
active: DIO3 (gene 1735) 28.4 µM

CCOP(=S)(Oc1ccc([N+](=O)[O-])cc1)c1ccccc1 (stereo not drawn)
inactive: [15] | [11]

CCCCOCCOP(=O)(OCCOCCCC)OCCOCCCC
inactive: [14]
